Results from PubChem BioAssay (Tox21).
Values joined by “and” are separate entries in the source; they are usually repeats but may differ in a detail not shown here. Equal entries are not always repeated. Some compounds were tested as several samples or in several runs, with calls that do not always agree. Active and inactive are the calls of the source. Where a call stands in place of a potency, no number is given. Unless noted, calls come from the whole dose curve; as a rule, active = well fitted curve in the direction sought with a large enough effect in the repeat runs; inconclusive = weak or mixed curves; inactive = no such curve, though single readings can be large; an effect the other way counts as inactive or inconclusive.

Key:
[1] = qHTS assay to identify small molecule antagonists of the thyroid receptor (TR) signaling pathway - cell viability counter screen (AID 743064); note: nearly all actives have a fitted effect of over 50% in size; note: potency is the fitted concentration of half-maximal effect
In short: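 Rat GH3 pituitary tumor cells stably expressing two TR response elements driving luciferase were plated, rested 4 h, then dosed with library compounds and T3 (1 nM final). After 23.5 h at 37 °C, CellTiter-Fluor was added for 30 min and fluorescence recorded.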

[2] = qHTS assay to identify small molecule antagonists of the thyroid receptor (TR) signaling pathway (AID 743065); note: nearly all actives have a fitted effect of over 55% in size; note: potency is the fitted concentration of half-maximal effect
In short: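 GH3.TRE-Luc rat pituitary cells carrying two TR response elements driving luciferase were plated for 4 h, given compound plus 1 nM T3 (final), and incubated 23.5 h at 37 C. ONE-Glo luminescence measured reporter inhibition; CellTiter-Fluor fluorescence tracked cytotoxicity.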

[3] = test system: thyroid hormone receptor (rat, GH3 cells); experiment: qHTS assay to identify small molecule agonists of the thyroid receptor (TR) signaling pathway (AID 743066; calls by dose curve)
[4] = qHTS assay to identify small molecule antagonists of the estrogen receptor alpha (ER-alpha) signaling pathway - cell viability counter screen (AID 743074; calls by dose curve; note: nearly all actives have a fitted effect of over 45% in size)
[5] = qHTS assay to identify small molecule antagonists of the estrogen receptor alpha (ER-alpha) signaling pathway using the BG1 cell line - cell viability counter screen (AID 743081);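 note: compound given together with 17beta-estradiol as the ER stimulus; nearly all actives have a fitted effect of over 45% in size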
Aromatase (Homo sapiens) = Aromatase (Homo sapiens) (UniProt P11511); experiment: qHTS assay to identify aromatase inhibitors (AID 743083); note: nearly all actives have a fitted effect of over 55% in size; note: potency is the fitted concentration of half-maximal effect
[6] = target: Estrogen receptor (Homo sapiens) (UniProt P03372); experiment: qHTS assay to identify small molecule antagonists of the estrogen receptor alpha (ER-alpha) signaling pathway (AID 743069; active = well fitted curve in the direction sought with a large enough effect in the signal ratio in the repeat runs, not every such curve was filed as active; inconclusive = weak or mixed curves, or effect the other way; inactive = no such curve, though single readings can be large or run the other way; the % refers to the signal ratio)
In short: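 HEK293 cells stably carrying an ER-alpha-UAS-bla beta-lactamase reporter were pre-cultured overnight in 2% charcoal-stripped FBS medium. Test compounds in DMSO were added together with 17beta-estradiol for 18 hr at 37C. Read-out was fluorescence after 2 hr with LiveBLAzer B/G FRET substrate at room temperature.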

[7] = target: Estrogen receptor (Homo sapiens) (UniProt P03372); experiment: qHTS assay to identify small molecule agonists of the estrogen receptor alpha (ER-alpha) signaling pathway (AID 743075; calls by dose curve; note: potency is the fitted concentration of half-maximal effect)
[8] = target: Estrogen receptor (Homo sapiens) (UniProt P03372); experiment: qHTS assay to identify small molecule agonists of the estrogen receptor alpha (ER-alpha) signaling pathway using the BG1 cell line (AID 743079); conditions: BG1Luc4E2 cells, ERE-luciferase agonist, 22 h; activation: at 70.3 µM (top of the series) unless noted; note: nearly all actives have a fitted effect of over 20% in size; note: potency is the fitted concentration of half-maximal effect
[9] = qHTS assay to identify small molecule antagonists of the estrogen receptor alpha (ER-alpha) signaling pathway using the BG1 cell line (AID 743080; calls by dose curve;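 note: BG1 cells stimulated with 17beta-estradiol alongside compound; nearly all actives have a fitted effect of over 25% in size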)
In short: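 Quantitative HTS on the Tox21 10K library: BG1 cells with endogenous ER-alpha and ERE-luciferase reporter, 17beta-estradiol stimulation, 21.5 h compound exposure, luminescence endpoint with parallel fluorescence cytotoxicity counter-read.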

Chain of Estrogen receptor (Homo sapiens) (P03372 whole entry, looked up): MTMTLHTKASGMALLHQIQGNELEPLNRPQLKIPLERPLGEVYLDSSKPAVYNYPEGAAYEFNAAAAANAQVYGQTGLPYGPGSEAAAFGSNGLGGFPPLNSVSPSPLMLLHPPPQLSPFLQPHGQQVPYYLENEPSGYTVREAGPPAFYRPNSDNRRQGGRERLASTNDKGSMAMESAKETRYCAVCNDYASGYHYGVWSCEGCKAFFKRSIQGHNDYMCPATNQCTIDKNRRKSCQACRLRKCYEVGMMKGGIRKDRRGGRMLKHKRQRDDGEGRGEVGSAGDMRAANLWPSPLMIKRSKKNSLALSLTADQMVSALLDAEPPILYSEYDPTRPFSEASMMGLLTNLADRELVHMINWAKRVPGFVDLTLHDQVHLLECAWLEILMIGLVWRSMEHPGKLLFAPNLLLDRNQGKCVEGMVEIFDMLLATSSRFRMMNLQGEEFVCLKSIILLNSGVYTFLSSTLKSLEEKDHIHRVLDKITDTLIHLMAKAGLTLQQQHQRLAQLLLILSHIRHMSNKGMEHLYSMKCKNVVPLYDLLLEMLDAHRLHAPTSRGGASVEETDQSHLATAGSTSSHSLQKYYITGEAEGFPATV
Chain of Aromatase (Homo sapiens) (P11511 whole entry, looked up): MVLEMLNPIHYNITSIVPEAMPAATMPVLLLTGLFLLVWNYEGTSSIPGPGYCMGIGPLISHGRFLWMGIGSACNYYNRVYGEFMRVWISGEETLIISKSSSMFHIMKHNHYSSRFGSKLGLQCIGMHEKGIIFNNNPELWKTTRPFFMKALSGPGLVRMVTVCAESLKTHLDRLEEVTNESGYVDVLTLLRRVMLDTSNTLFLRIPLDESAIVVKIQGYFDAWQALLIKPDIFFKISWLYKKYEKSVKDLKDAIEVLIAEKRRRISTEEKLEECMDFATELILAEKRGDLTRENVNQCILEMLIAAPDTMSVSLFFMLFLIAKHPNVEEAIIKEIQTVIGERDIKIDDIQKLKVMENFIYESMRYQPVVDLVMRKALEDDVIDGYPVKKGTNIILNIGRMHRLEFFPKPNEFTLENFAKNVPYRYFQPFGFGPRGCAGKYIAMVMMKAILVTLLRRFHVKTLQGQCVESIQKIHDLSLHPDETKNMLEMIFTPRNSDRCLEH

| Structure (SMILES) | Potency [1] | Potency [2] | Potency [3] | Potency [4] | Potency [5] | Potency (Aromatase (Homo sapiens)) | Potency [6] | Potency [7] | Potency [8] | activation [8] | Potency [9] |
| --- | --- | --- | --- | --- | --- | --- | --- | --- | --- | --- | --- |
| COC(=O)OC | inactive | inactive | inactive | inactive | inactive | inactive |  |  |  |  |  |
| O=C1C(N(CO)C(=O)NCO)N(CO)C(=O)N1CO (stereo not given) | inactive |  | inactive | inactive | inactive | inactive | inactive | inactive | inactive |  |  |
| CC1(C)C(=O)N(Cl)C(=O)N1Cl | inactive |  | inactive | inactive | inactive | inactive | inactive | inactive | 77 µM (active) and inactive |  |  |
| COc1cc(NC(=O)CC(C)=O)c(OC)cc1Cl | inactive |  | inactive | inactive | inactive | inactive and 12.2 µM (active) |  | inactive | inactive |  |  |
| OCCOCCOCCOCCOCCO | inactive | inactive | inactive | inactive | inactive | inactive |  |  |  |  |  |
| COc1ccc2cc3[n+](cc2c1OC)CCc1cc2c(cc1-3)OCO2 | inactive | 61.6 µM (active) | inactive |  |  | inactive |  | inactive |  |  |  |
| CN1CCCC1=O | inactive |  | inactive | inactive | inactive | inactive | inactive | inactive | inactive |  |  |
| O=c1c(O)c(-c2ccc(O)c(O)c2)oc2cc(O)cc(O)c12 | inactive and 30.9 µM (active) |  | inactive | inactive | inactive | inactive |  | 24.6 µM [inconclusive] (active) [middle of 4 runs] | 29.8 µM (active) and 68.7 µM (active) | 18.1% [at 95 µM] (active) | inactive |
| CC(=O)OC/C=C(\C)CCC=C(C)C | inactive |  | inactive | inactive | inactive | inactive | inactive | inactive | inactive |  |  |
| NC(=O)c1ncn([C@@H]2O[C@H](CO)[C@@H](O)[C@H]2O)n1 | 33.5 µM (active) | 13.3 µM (active) and 28.8 µM (active) | inactive | inactive | inactive | inactive |  |  |  |  |  |
| Oc1ccc(Cc2ccccc2O)cc1 | inactive |  | inactive | inactive | inactive | inactive |  | 11.1 µM [inconclusive] (active) and 24.5 µM [inconclusive] (active) | 9.81 µM (active) and 6.11 µM (active) |  |  |
| CCOC(=O)CC(=O)OCC | inactive | inactive | inactive |  | inactive |  |  |  |  |  |  |
| OCC(CO)(CO)CO | inactive |  | inactive | inactive | inactive | inactive | inactive | inactive | inactive |  | inactive |
| C[n+]1ccn(CCO)c1 | inactive | inactive | inactive | inactive | inactive | inactive |  |  |  |  |  |
| Cc1cc(C)c(O)c(C)c1 | inactive |  | inactive | inactive | inactive | inactive | inactive | inactive | inactive |  | inactive |
| CCN(CC)CCNC(=O)c1ccc(N)cc1 | inactive | inactive | inactive | inactive | inactive | inactive |  |  |  |  |  |
| NCCNCCNCCN | inactive | inactive | inactive | inactive | inactive |  |  |  |  |  |  |
| CC(C)c1ccc(C(C)C)cc1 | inactive |  | inactive | inactive | inactive | inactive | inactive | inactive | inactive |  |  |
| Cc1ccc([N+](=O)[O-])cc1N | inactive |  | inactive |  | inactive | inactive | inactive | inactive | inactive |  | inactive |
| COC(=O)/C=C\C(=O)OC | inactive | inactive | inactive | inactive | inactive |  |  |  |  |  |  |
| CC1=CC(=O)CC(C)(C)C1 | inactive | inactive | inactive | inactive | inactive | inactive |  |  |  |  |  |
| CC(=O)OCCC(C)C | inactive | inactive | inactive | inactive | inactive | inactive |  |  |  |  |  |
| OCc1ccc(Cl)cc1Cl | inactive | inactive | inactive | inactive | inactive | inactive |  |  |  |  |  |
| Brc1ccc(Oc2ccc(Br)cc2)cc1 | inactive |  | inactive | inactive | inactive |  |  |  |  |  |  |
| CC/C=C(\C(=O)N[C@@H]1C(=O)N2C(C(=O)OCOC(=O)C(C)(C)C)=C(COC(N)=O)CS[C@H]12)c1csc(N)n1 | inactive |  | inactive | inactive |  | inactive |  | inactive | inactive |  | inactive |
| C=C1C[C@]23C[C@@]1(O)CC[C@H]2[C@@]12C=C[C@H](O)[C@@](C)(C(=O)O1)[C@H]2[C@@H]3C(=O)O | inactive | inactive | inactive | inactive | inactive | inactive |  |  |  |  |  |
| O=C(Cl)c1ccc(C(=O)Cl)cc1 | inactive |  | inactive | inactive | inactive | inactive | inactive | inactive | inactive |  | inactive |
| Cc1ccc(C(C)C)cc1 | inactive |  | inactive | inactive | inactive | inactive | inactive | inactive | inactive |  |  |
| CO[Si](CCCNCCN)(OC)OC | inactive | inactive | inactive | inactive | inactive | inactive |  |  |  |  |  |
| CC/C(C)=N/O | inactive |  | inactive | inactive | inactive |  |  |  |  |  |  |
